Laboratory results as given in PubChem BioAssay AID1220 (Sanford-Burnham Center for Chemical Genomics, 2008).
Several values for one entry are separate records, joined by “and”; a condition that tells them apart may be missing. Equal values may be shown once. Out of some 190,000 compounds screened, about 1,300 (0.68%) were called active. Rule as the data show it: active = inhibition above about 50%; inactive = the rest. Shown is part of a subset that was picked to be rich in actives. Some compounds were tested as several samples or in several runs, with calls that do not always agree.

Each compound was assayed against Mannose-6-phosphate isomerase (Homo sapiens) (UniProt P34949) (assay: MPI inhibition at elevated mannose 6-phosphate – biochemical, fluorescence intensity, high mannose 6-phosphate, primary screen (AID 1220)). Details: recombinant PMI enzyme, coupled fluorescence intensity; at 20 µM; stronger effect = higher value.
Mannose-6-phosphate isomerase (Homo sapiens), sequence (P34949 whole entry, looked up): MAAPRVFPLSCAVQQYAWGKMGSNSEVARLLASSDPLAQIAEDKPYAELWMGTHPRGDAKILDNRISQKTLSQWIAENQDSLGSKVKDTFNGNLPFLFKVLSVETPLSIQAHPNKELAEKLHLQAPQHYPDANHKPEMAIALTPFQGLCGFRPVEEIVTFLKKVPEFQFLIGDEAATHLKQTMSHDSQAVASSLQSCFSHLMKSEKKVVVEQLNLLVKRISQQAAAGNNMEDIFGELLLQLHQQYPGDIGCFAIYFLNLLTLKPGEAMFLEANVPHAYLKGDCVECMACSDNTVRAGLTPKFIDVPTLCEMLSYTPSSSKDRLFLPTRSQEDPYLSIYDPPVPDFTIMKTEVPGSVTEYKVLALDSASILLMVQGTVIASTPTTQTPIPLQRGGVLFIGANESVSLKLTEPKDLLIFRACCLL

inhibition, inactive:
Oc1ccc(NCc2ccccc2OCc2ccccc2)cc1 47.7%
Cc1ccc(C2CC(=O)N3CN(c4ccc(Br)cc4)CSC3=C2C#N)o1 (stereo unspecified) -40.7%
O=C(O)c1ccc(Cl)c(S(=O)(=O)Nc2ccccc2N2CCOCC2)c1 -3.7%
CC(C)c1ccccc1NC(=O)COC(=O)CNC(=O)c1ccc(Br)cc1 4.8%
COc1ccc(CC(=O)NC(=S)Nc2ccc(S(N)(=O)=O)cc2)cc1 -5.8%
O=C(c1cccc(F)c1F)N1CCCC1 -8.2%
Cc1ccn(-c2cc(O)c(-n3ccc(C)n3)cc2O)n1 13.9%
CN(C)S(=O)(=O)c1cccc2c1C(=O)c1ccccc1C2=O 21%
COCCCNC(=O)Cc1ccccc1OC -3.4%
CC(C)(C)NCCCCOc1ccc(F)cc1 4.1%
Cc1c(Cc2ccccc2)c(=O)oc2c(CN(C)C)c(O)c(Cl)cc12 7.5%
CCN1C(=O)N(C)C2(c3ccccc3)N(C)C(=O)N(C)C12c1ccccc1 (stereo unspecified) 12.7%
CCOC(=O)/C(C#N)=C1/SC(CC)C(=O)N1c1ccc(C)cc1 (stereo unspecified) -25%
N#CCCn1c2ccccc2c2nc3ccccc3nc21 -21.1%
O=C(c1ccccc1)c1cc2c(cc1[N+](=O)[O-])OCCO2 10.9%
O=[N+]([O-])c1cccnc1NCc1cccs1 3.1%
COc1ccc2c(c1)Cc1sc(NC(=O)c3ccccc3)nc1-2 -13.1%
CC(C)CC(=O)NC(=S)Nc1ccc(S(=O)(=O)N2CCCC2)cc1 -1%
O=C(Nc1ccc(F)cc1)Nc1ccc(N2CCOCC2)c2nonc12 38%
COc1ccc(C(C#N)N2CCC(c3ccccc3)=N2)cc1OC (stereo unspecified) -5.6%
O=C(O)c1cc2c(ccc3ccccc32)o1 9.6%
CC(C)CSc1n[nH]c(N)n1 -6.6%
O=C(O)CCCCCNS(=O)(=O)c1cccc2c1C(=O)c1ccccc1C2=O 31.4%
COc1cccc(/C=N/N2CCOCC2)c1O 3.6%
O=C1CC(N2CCN(c3ccc(F)cc3)CC2)C(=O)N1c1ccc2c(c1)OCO2 (stereo unspecified) 24.1%
COC(=O)c1cc(COc2ccc3oc(C)c(C(=O)OC(C)C)c3c2)c(C)o1 -0.3%

inhibition, active:
CCOc1ccc(NCC2CCOC(C)(C)C2)cc1 (stereo unspecified) 50.9%
COc1cccc(CN2CCNC(=O)C2CC(=O)NCCn2ccc3ccccc32)c1OC (stereo unspecified) 51.1%
O=C(Nc1ccc([N+](=O)[O-])cc1)Nc1ccc(N2CCOCC2)c2nonc12 57.9%
COc1ccc2ccccc2c1C(O)c1nccn1C (stereo unspecified) 64.7%

inhibition, 51.2% (active) and -1.5% (inactive):
c1ccc2[nH]c(-c3ccnc4ccccc34)nc2c1
